Laboratory results as given in PubChem BioAssay (Tox21).
Results filed as inconclusive are left out. Where a call stands in place of a potency, no number is given. Calls of active or inactive are those of the source. Calls follow the shape of the dose curve; as a rule, active = well fitted cell-killing curve with a large enough effect in the repeat runs; inconclusive = weak or mixed curves, or effect the other way; inactive = flat fitted curve, though single readings scatter.

assay: qHTS assay to identify small molecule antagonists of the estrogen receptor alpha (ER-alpha) signaling pathway using the BG1 cell line in the presence of 0.1 nM 17-beta-estradiol - cell viability counter screen (AID 1259241); details: VM7Luc4E2 (BG1) viability, CellTiter-Fluor protease, 22 h, 0.1 nM estradiol agonist added; series mostly up to 92.4 µM; also: nearly all actives have a fitted effect of over 40% in size
From the text: National Center for Advancing Translational Sciences [NCATS]
NIH Chemical Genomics Center [NCGC]
U.S. Environmental Protection Agency [EPA]
National Institutes of Environmental Health Sciences [NIEHS]
National Toxicology Program [NTP]
U.S. Food and Drug Administration [FDA]
Estrogen receptor (ER), a member of the nuclear hormone receptor plays an important role in development, metabolic homeostasis and reproduction. Two subtypes of ER, ER-alpha and ER-beta, have similar expression patterns with some uniqueness in both types. Endocrine disrupting chemicals (EDCs) and their interactions with steroid hormone receptors like ER causes disruption of normal endocrine function. Therefore, it is important to understand the effect of environmental chemicals in ER signaling pathway. For identifying ER antagonists, VM7Luc4E2 cell line was used to screen against Tox21 compound libraries.
VM7Luc4E2 cell line (provided by Denison MS, University of California) endogenously express full-length ER-alpha and is stably transfected with a plasmid containing four estrogen responsive elements (ERE) upstream of a luciferase reporter gene. The current screening for identification of ER-alpha inhibitors against Tox21 compound libraries used lower concentration (0.1 nM) of 17beta-Estradiol as a stimulator. The cytotoxicity of the Tox21 compound libraries against VM7Luc4E2 cell line was tested by measuring live-cell protease activity using CellTiter-Fluor assay in the same wells.
Tox21 Assay Protocol Summary:
VM7Luc4E2 cells were cultured in phenol red free assay medium containing 10% charcoal stripped FBS for 5 days prior to the assay. The cells were dispensed at 4,000 cells/well in 4 uL of assay medium into white wall/solid-bottom 1536-well plates (Corning Life Sciences, Corning, NY) using a Multidrop Combi (ThermoFisher Scientific, Waltham, MA) dispenser. After the assay plates were incubated at 37C and 5% CO2 for 24 hr, 23 nL of compounds dissolved in DMSO, positive controls or DMSO only was transferred to the assay plates by a Pintool station (Kalypsys, San Diego, CA). The transfer of compounds was followed by the addition of 1 uL of 0.1 nM (final concentration) agonist (17beta-Estradiol)/assay medium using a Flying Reagent Dispenser (FRD, Aurora Discovery, San Diego, CA). The plates were incubated at 37C and 5% CO2 for 22 hr. For cytotoxicity assay, 1 uL of CellTiter-Fluor reagent (Promega Corporation, Madison, WI) was added to each well using the FRD and after 30 min incubation at 37C and 5% CO2, The fluorescence intensity was measured using ViewLux plate reader (PerkinElmer, Shelton, CT).

For CC(C)(c1cc(Cl)c(O)c(Cl)c1)c1cc(Cl)c(O)c(Cl)c1, which Potency is on record?
The Potency was “inactive”.

Which Potency does the source give for c1ccc(P(c2ccccc2)c2ccccc2)cc1 here?
Its Potency is “inactive”.

With NNC(=S)NN as the compound, how does the Potency read?
Its Potency is “inactive”.

With CCN(CC)N=O as the compound, how does the Potency read?
Its Potency is “inactive”.

For Cc1cccc(N)c1N, which Potency is on record?
Its Potency is “inactive”.

For CCCCN(CCCC)N=O, which Potency is on record?
The Potency was “inactive”.

Which Potency does the source give for c1ccc(-c2cccc(-c3ccccc3)c2)cc1 here?
The Potency was “inactive”.

With O=c1oc2ccccc2c(O)c1C(CC(O)c1ccc(-c2ccc(Br)cc2)cc1)c1ccccc1 (stereo not given) as the compound, how does the Potency read?
Its Potency is “inactive”.

For CCN(N=O)C(N)=O, which Potency is on record?
The Potency was “inactive”.

Which Potency does the source give for N[C@@H](Cc1ccc(N(CCCl)CCCl)cc1)C(=O)O here?
Its Potency is “inactive”.

For Cc1ccccc1[N+](=O)[O-], which Potency is on record?
The Potency was “inactive”.

Which Potency does the source give for Nc1ccc(-c2ccc(N)c(N)c2)cc1N here?
The Potency was “inactive”.

With Nc1ccc(Cl)c(Cl)c1 as the compound, how does the Potency read?
The Potency was “inactive”.

With CC(C)N(C(=O)SCC(Cl)=C(Cl)Cl)C(C)C as the compound, how does the Potency read?
Its Potency is “inactive”.

For Nc1c(Cl)cc([N+](=O)[O-])cc1Cl, which Potency is on record?
Its Potency is “inactive”.

For CCCCNC(=O)n1c(NC(=O)OC)nc2ccccc21, which Potency is on record?
The Potency was “inactive”.

With C[C@]12CCC(=O)C[C@@H]1CC[C@@H]1[C@@H]2CC[C@]2(C)[C@@H](O)CC[C@@H]12 as the compound, how does the Potency read?
Its Potency is “inactive”.

Which Potency does the source give for S=C1NCCN1 here?
The Potency was “inactive”.

Which Potency does the source give for c1nc[nH]n1 here?
Its Potency is “inactive”.

For Oc1cc(Cl)ccc1Cl, which Potency is on record?
The Potency was “inactive”.

For OCC(O)CO, which Potency is on record?
The Potency was “inactive”.

Which Potency does the source give for Cc1cc(C)cc(C)c1 here?
The Potency was “inactive”.

With C=C(C)C(=O)OCC1CO1 (stereo not given) as the compound, how does the Potency read?
Its Potency is “inactive”.

For CCCCOCCOP(=O)(OCCOCCCC)OCCOCCCC, which Potency is on record?
Its Potency is “inactive”.

Which Potency does the source give for COP(=S)(OC)Oc1cc(Cl)c(Cl)cc1Cl here?
Its Potency is “inactive”.

With CCCCCCCCOC(=O)c1ccccc1C(=O)OCCCCCCCC as the compound, how does the Potency read?
The Potency was “inactive”.

With CCCCC(CC)COC(=O)Cl (stereo not given) as the compound, how does the Potency read?
The Potency was “inactive”.

With O=P(O)(O)CCCl as the compound, how does the Potency read?
The Potency was “inactive”.

Which Potency does the source give for Oc1ccc(-c2ccccc2)cc1 here?
Its Potency is “inactive”.

For C1=Cc2cccc3cccc1c23, which Potency is on record?
Its Potency is “inactive”.

For ClC1C(Cl)C(Cl)C(Cl)C(Cl)C1Cl (stereo not given), which Potency is on record?
Its Potency is “inactive”.

With CC(C)(OOC(C)(C)c1ccccc1)c1ccccc1 as the compound, how does the Potency read?
Its Potency is “inactive”.

With CCCCCCCCCCCOC(=O)c1ccccc1C(=O)OCCCCCCCCCCC as the compound, how does the Potency read?
Its Potency is “inactive”.

For COc1ccc(C(CN(C)C)C2(O)CCCCC2)cc1 (stereo not given), which Potency is on record?
The Potency was “inactive”.

With CCC(C)c1ccc(O)cc1 (stereo not given) as the compound, how does the Potency read?
Its Potency is “inactive”.

Which Potency does the source give for CNC(=O)N(C)c1nnc(C(C)(C)C)s1 here?
Its Potency is “inactive”.

Which Potency does the source give for Cc1cc(Cl)ccc1OCCCC(=O)O here?
Its Potency is “inactive”.

Which Potency does the source give for CCCCCCOC(=O)c1ccccc1C(=O)OCCCCCC here?
The Potency was “inactive”.

Which Potency does the source give for O=[N+]([O-])c1cccc2ccccc12 here?
Its Potency is “inactive”.

Which Potency does the source give for CCc1cccc(CC)c1N(COC)C(=O)CCl here?
Its Potency is “inactive”.
